The values below come from PubChem BioAssay (Tox21).

Records with an inconclusive call do not appear. A number with no mark means an inactive call. Active and inactive are the calls of the source. Calls follow the shape of the full dose curve. Positions of bridges follow the written chain, without caps; N, C: chain ends. Non-standard residues stand in square brackets, D forms with d. Residues, ends and D or L forms follow the SMILES beside them. ξ: configuration not given here. *: point of attachment. d(aThr) = C[C@@H](O)[C@@H](N)C(=O)O; ξThr(3R) = C[C@@H](O)C(N)C(=O)O; X3 = CC[C@@H](C)CCCCC(=O)*; dDab = NCC[C@@H](N)C(=O)O
% is scaled to controls: 0 for no effect and ±100 for the full control effect.

A short description of the first experiment: qHTS assay for small molecules that induce genotoxicity in human embryonic kidney cells expressing luciferase-tagged ATAD5 - cell viability (AID 651634). Also: nearly all actives have a fitted effect of over 25% in size. The note with it: HEK293T ATAD5-luc cells viability, CellTiter-Fluor, 15.5 h; series mostly up to 83.3 µM; activity, negative = cytotoxicity: at the top concentration. In a few lines:
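HEK293T ATAD5-luc cells, 2,000/well; compound 15.5 hr, 37C/5% CO2; CellTiter-Fluor 30 min, 37C; fluorescence read.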
Regarding `CCC(=O)NS(=O)(=O)c1ccc(-c2c(-c3ccccc3)noc2C)cc1`, the “activity, negative = cytotoxicity” value is 22%. Consider `O=C1NCCN1c1ncc([N+](=O)[O-])s1`, for which the “activity, negative = cytotoxicity” value was 4.06% [at 39.1 µM]. Still for that read-out and setting: then `CCC(=O)NCCC1CCc2ccc3c(c21)CCO3` (centres undefined), with 4.56%; and `CN1CCN(C2=Nc3ccccc3Cc3ccccc32)CC1`, with 5.15%. As for `CCCCCCCCCCCCCCCC(=O)O[C@@H]1CC(C)=C(/C=C/C(C)=C/C=C/C(C)=C/C=C/C=C(C)/C=C/C=C(C)/C=C/C2=C(C)C[C@@H](OC(=O)CCCCCCCCCCCCCCC)CC2(C)C)C(C)(C)C1`, the “activity, negative = cytotoxicity” value is -11.4%.

For `Cc1ccc(S(=O)(=O)NC(=O)N[C@@H](C)Cc2ccccc2)cc1`, the “activity, negative = cytotoxicity” value was 21.7%. Same read-out and setting: the value for `O=C(O)c1cc(N=Nc2ccc(O)c(C(=O)O)c2)ccc1O` was -8.35%.

A further experiment in a line: qHTS assay for small molecule disruptors of the mitochondrial membrane potential - cell viability (AID 720634).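 Also: human HepG2 liver cancer cells; nearly all actives have a fitted effect of over 20% in size.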 The note with it: HepG2 viability, ATP luminescence (CellTiter-Glo), 1 h; series mostly up to 83.2 µM; activity change, negative = cytotoxicity: at the top concentration. In a few lines:
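Luminescence from CellTiter-Glo (ATP content) gave viability in HepG2 cells, read in the same wells as the MMP dye assay after 1 hr compound exposure at 37 C.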
For the molecule `COc1ccc(C2NC(=S)N3C(c4ccc(OC)c(OC)c4)NC(=S)N23)cc1OC` (centres undefined), the “activity change, negative = cytotoxicity” value is -7.46%. Regarding `CC(CN(C)C)CN1c2ccccc2Sc2ccc(C(F)(F)F)cc21` (centres undefined), the “activity change, negative = cytotoxicity” value was 11.2%. The same measure, in the same setting: then `C[C@@H]1CCC2[C@@H](C)[C@@H](O)O[C@@H]3O[C@@]4(C)CC[C@@H]1[C@@]23OO4` (some centres undefined), with -7.41%. The same measure, in the same setting: then `CCc1ccc2c(c1)N(CC(C)CN(C)C)c1ccccc1S2` (centres undefined), with 28.3%. Consider `CCCCCCCCCCCCCCCCCC[N+](C)(C)CCC[Si](OC)(OC)OC`, for which the “activity change, negative = cytotoxicity” value was -11%.

Regarding `CCOC(=O)[C@H](CS)NCCN[C@@H](CS)C(=O)OCC`, the “activity change, negative = cytotoxicity” value was -0.808%. The same measure, in the same setting: the value for `CC1(C)S[C@@H]2[C@H](NC(=O)[C@H](NC(=O)N3CCN(S(C)(=O)=O)C3=O)c3ccccc3)C(=O)N2[C@H]1C(=O)O` was -7.41%; that for `CC1=C[C@H](O)CC(C)(C)[C@H]1/C=C/C(C)=C/C=C/C(C)=C/C=C/C=C(C)/C=C/C=C(C)/C=C/C1=C(C)C[C@@H](O)CC1(C)C` was 2.51%; that for `NCCC(=O)[N-][C@@H](Cc1cnc[nH]1)C(=O)O.[Zn]` was 7.26%. On the same count and under the same terms, then `C#C[C@]1(O)CC[C@H]2[C@@H]3CCC4=CCCC[C@@H]4[C@H]3C(=C)C[C@@]21CC`, with -13.8%. On the same count and under the same terms, then `C=C1C(=C/C=C2\CCC[C@]3(C)[C@@H]([C@H](C)/C=C/[C@H](C)C(C)C)CC[C@@H]23)C[C@@H](O)C[C@@H]1O`, with 0.243%; and `CC(=O)[C@@]1(O)CC[C@H]2[C@@H]3C=C(Cl)C4=CC(=O)CC[C@]4(C)[C@H]3CC[C@@]21C`, with -16.9%; and `CC[C@@H](C)CCCCC(=O)N[C@H](CCN)C(=O)N[C@@H](C(=O)N[C@H](CCN)C(=O)N[C@@H]1CCNC(=O)C([C@@H](C)O)NC(=O)[C@@H](CCN)NC(=O)[C@@H](CCN)NC(=O)[C@@H](CC(C)C)NC(=O)[C@@H](Cc2ccccc2)NC(=O)[C@@H](CCN)NC1=O)[C@@H](C)O` (stereo partly drawn) (X3-[dDab][d(aThr)][dDab][dDab][dDab][dF][dL][dDab][dDab][ξThr(3R)]; lactam 4-C), with -15.7%. Take `COc1ccccc1N1CCN(CCCC(=O)c2ccc(F)cc2)CC1`: the “activity change, negative = cytotoxicity” value was -2.22%. The same measure, in the same setting: the value for `CCC(=O)Oc1ccc2c(c1)CC[C@@H]1[C@@H]2CC[C@]2(C)[C@@H](OC(=O)CC)CC[C@@H]12` was -3.02%; that for `CC(=O)Oc1cc(C)c(OC(C)=O)c2ccccc12` was 5.66%. Still for that read-out and setting: then `CC(C)(C)NC(=O)[C@H]1CC[C@H]2[C@@H]3CC=C4C=C(C(=O)O)CC[C@]4(C)[C@H]3CC[C@]12C`, with -6.65%. On the same count and under the same terms, then `Clc1ccc(COC(Cn2ccnc2)c2ccc(Cl)cc2Cl)c(Cl)c1` (centres undefined), with 18.9% [at 39.1 µM]; and `CCCCC[C@H](O)/C=C/[C@H]1[C@H](O)CC(=O)[C@@H]1CCCCCCC(=O)O`, with -5.69% [at 39.1 µM]. As for `CCOC(=O)C1=C(COCCN)NC(C)=C(C(=O)OC)C1c1ccccc1Cl` (centres undefined), the Potency entry was “inactive”. Take `CN1CCN(CCCN2c3ccccc3Sc3ccccc32)CC1`: the “activity change, negative = cytotoxicity” value is 5.02%.

Take `CN[C@@H]1[C@@H](O)[C@@H](O[C@@H]2[C@@H](O)[C@H](OC3OC(CN)=CCC3N)[C@@H](N)C[C@H]2N)OC[C@]1(C)O` (some centres undefined): the “activity change, negative = cytotoxicity” value is -9.22% [at 39.1 µM]. Same read-out and setting: the value for `CCC[C@@H]1C[C@@H](C(=O)N[C@@H]([C@H]2O[C@H](SC)[C@H](O)[C@@H](O)[C@H]2O)[C@H](C)Cl)N(C)C1` was 1.02%; that for `CCC[C@@]1(CCc2ccccc2)CC(O)=C([C@H](CC)c2cccc(NS(=O)(=O)c3ccc(C(F)(F)F)cn3)c2)C(=O)O1` was -17.5%. The same measure, in the same setting: the value for `CCCCCCC(=O)O[C@H]1CC[C@H]2[C@@H]3CCc4cc(O)ccc4[C@H]3CC[C@]12C` was 2.61%. Same read-out and setting: the value for `CCC(=O)OCC(=O)[C@@]1(OC(=O)CC)[C@@H](C)C[C@H]2[C@@H]3CCC4=CC(=O)C=C[C@]4(C)[C@@]3(F)[C@@H](O)C[C@@]21C` was -9.27%.

On to `CC[C@]1(O)CC2CN(CCc3c([nH]c4ccccc34)[C@@](C(=O)OC)(c3cc4c(cc3OC)N(C)[C@H]3[C@@](O)(C(N)=O)[C@H](O)[C@]5(CC)C=CCN6CC[C@]43[C@@H]65)C2)C1` (some centres undefined), for which the “activity change, negative = cytotoxicity” value was 8.23%.
